# Assay results published in PubChem BioAssay (EPA / NIEHS).
# The source made the active and inactive calls. The calls were made as follows: active = hit-call score of the fitted dose curve at least 0.9, where 1 is the maximum; inactive = score below 0.9.
# Experiment: Tanguay_ZF_120hpf_DP24: Oregon State University Tanguay Lab 24 Hour Post-fertilization zebrafish Assay for Delayed Development (AID 2284390)
# Description: Tanguay_ZF_120hpf is a whole embryo, multiplexed endpoint assay using zebrafish larvae exposed for 120 hours post fertilization on a 96-well plate.Tanguay_ZF_120hpf_DP24 is […] measured or calculated from the Tanguay_ZF_120hpf assay. It is designed to make measurements of zebrafish development as detected with brightfield microscopy of developing zebrafish embryos.Data from the assay component Tanguay_ZF_120hpf_DP24 was analyzed into 1 assay endpoints. This assay endpoint, Tanguay_ZF_120hpf_DP24, was analyzed in the positive analysis fitting direction relative to DMSO as the negative control and baseline of activity. Using a type of morphology reporter, gain-of-signal activity can be used to understand changes in developmentals as they relate to the whole embryo. To generalize the intended target to other relatable targets, this assay endpoint is annotated to the zebrafish development intended target family, where the subfamily is embryonic morphogenesis.
# Zebrafish husbandry: Tropical 5D wild-type adult zebrafish were housed in at an approximate density of 1000 per 100 gallon tank at the Sinnhuber Aquatic Research Laboratory, Oregon State University, Corvallis, OR. Each tank was kept at standard laboratory conditions of 28C on a 14-h light/10-h dark photoperiod in fish water consisting of reverse osmosis water supplemented with a commercially available salt (Instant Ocean). Spawning funnels were placed into the tanks the night prior, and embryos were collected and staged. To increase bioavailability, the chorion was enzymatically removed using pronase (63.6mg/ml, >/= 3.5U/mg, Sigma-Aldrich: P5147) at 4 hours post fertilization (hpf) using a custom automated dechorionator.Chemical exposures: Six hpf dechorionated embryos were placed 1 embryo per well in a 96-well plate prefilled with 90 ul of EM using automated embryo placement systems (AEPS). Ten microliters of each row of dilution plate 2 was added to 2 exposure plates. The final DMSO concentration used was 0.64% (vol/vol). Thirty-two embryos were also exposed to 5uM trimethyltin chloride (positive control). Plates were sealed to prevent evaporation and foil covered to reduce light exposure and kept in a 28C incubator. Embryos were statically exposed until 120 hpf. At 24 hpf, embryos were assessed for photomotor response using a custom photomotor response analysis tool (PRAT) and for developmental toxicity endpoints (MO24: mortality at 24 hpf, DP: developmental progression, SM: spontaneous movement, and NC: notochord distortion). At 120 hpf, locomotor activity was measured using Viewpoint Zebralab and assessed for 13 endpoints. Zebrafish acquisition and analysis program (ZAAP), a custom program designed to inventory, acquire, and manage zebrafish data, was used to collect developmental endpoints as either present or absent (i.e., binary responses were recorded). If mortality occurred for an embryo (at either 24 or 120 hpf), the non-mortality endpoints were not measured.
SMILES,outcome,AC50
O=C(O)C(F)(F)OC(F)(F)C(F)(F)OC(F)(F)F,inactive,
O=C(O)C(F)(F)OC(F)(F)C(F)(F)OC(F)(F)C(=O)O,inactive,
FC(F)(F)C(F)(C(F)(F)F)C(F)(F)C(F)(F)CC1CO1 (centres undefined),inactive,
O=C(O)C(F)(F)C(F)(F)C(=O)O,inactive,
NC(=O)C(F)(F)C(F)(F)F,inactive,
O=C(O)C(F)(OC(F)(F)C(F)(F)C(F)(F)F)C(F)(F)F (centres undefined),inactive,
COC(=O)C(F)(F)C(F)(F)OC(F)(C(F)(F)F)C(F)(F)OC(F)=C(F)F (centres undefined),inactive,
OCC(F)(F)OC(F)(F)C(F)(F)OC(F)(F)C(F)(F)OC(F)(F)F,inactive,
O=S(=O)(F)C(F)(F)C(F)(F)C(F)(F)C(F)(F)C(F)(F)C(F)(F)C(F)(F)C(F)(F)F,inactive,
C=CC(=O)OCC(F)(F)C(F)F,,45.3 µM (active)
O=C(O)C=CC(F)(C(F)(F)F)C(F)(F)F,inactive,
OCC(F)(F)OC(F)(F)C(F)(F)OC(F)(F)C(F)(F)OC(F)(F)CO,,33.3 µM (active)
OCC(F)(F)OC(F)(F)C(F)(F)OC(F)(F)CO,inactive,
CC(O)C(F)(F)C(F)(F)F (centres undefined),inactive,
